Assay outcomes: PubChem BioAssay, several laboratories
Most compounds without a hit are left out; they make up all but 2.9% or so of the library.
Bim-Mcl-1: human Bim-Mcl-1 interaction inhibition. Q07820. Bead-based flow cytometry, Bim peptide-Mcl-1 binding. inhibition, % at 10 µM. hit rate 0.1% among 190,000. AID 1009; in the data active means inhibition above about 40%;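 further: 0% = no compound tracer wells and 100% = peptide blocker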
Target sequence (Q07820 whole entry, looked up): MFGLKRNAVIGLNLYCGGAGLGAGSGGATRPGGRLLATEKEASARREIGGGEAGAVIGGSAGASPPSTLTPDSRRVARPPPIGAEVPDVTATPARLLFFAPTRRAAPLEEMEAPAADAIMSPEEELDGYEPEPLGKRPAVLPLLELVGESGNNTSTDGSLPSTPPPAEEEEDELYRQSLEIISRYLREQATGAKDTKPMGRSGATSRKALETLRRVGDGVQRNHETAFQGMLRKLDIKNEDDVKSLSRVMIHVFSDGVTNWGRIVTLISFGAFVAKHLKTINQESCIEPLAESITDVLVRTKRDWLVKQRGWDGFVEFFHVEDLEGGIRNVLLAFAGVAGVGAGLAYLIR
Hck-Nef inh: inhibitors of human Hck kinase activated by Nef | P08631 | Recombinant Hck-YEEI plus Nef, Z-Lyte FRET kinase assay | inhibition, % at 20 µM | hit rate 0.68% among 220,000 | AID 463187;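 active means Hck-Nef kinase inhibition above about 50%, limit read from the data; inactive means inhibition below that limit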;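 further: 0% = DMSO with Hck plus Nef and 100% = Hck alone without Nef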
Mcl1 Noxa PPI: disrupts binding of human Mcl-1 to Noxa peptide. inhibition, % at 21.7 µM. hit rate 1.5% among 220,000. TR-FRET Mcl-1/Noxa peptide binding, 2 h;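 active means compounds that cut the protein-peptide binding signal by more than 50% relative to plate controls in a single-dose test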;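 further: His-tagged Mcl-1 with rhodamine Noxa BH3 peptide and terbium anti-His antibody; 0% = Mcl-1 plus Noxa peptide wells and 100% = peptide-only wells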
14-3-3 Bad PPI: disrupts binding of bovine 14-3-3 zeta to phospho-Bad peptide | P63103 | hit rate 0.71% among 220,000 | inhibition, % at 21.7 µM | TR-FRET 14-3-3zeta/Dy647-pBad peptide displacement, 1 h;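 active means inhibition above about 70%, limit read from the data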;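 further: 0% = full 14-3-3 plus peptide FRET controls and 100% = background without 14-3-3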
Target sequence (P63103 whole entry, looked up): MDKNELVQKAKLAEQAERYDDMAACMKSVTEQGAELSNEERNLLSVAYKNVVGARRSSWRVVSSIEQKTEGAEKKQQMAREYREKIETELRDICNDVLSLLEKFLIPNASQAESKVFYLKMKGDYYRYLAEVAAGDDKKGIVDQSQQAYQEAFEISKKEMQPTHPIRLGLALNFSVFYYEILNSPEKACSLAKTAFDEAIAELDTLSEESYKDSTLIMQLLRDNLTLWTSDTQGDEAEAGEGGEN
Pf gametocyte: kills late stage P. falciparum gametocytes | AID 743093 | inhibition, % at 10.9 µM | P. falciparum stage V gametocytes, ATP luminescence, 24 h | hit rate 0.065% among 150,000;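 active means inhibition above the mean plus 3 SD of compounds within the control limits, set per campaign, cut at about 38% in these data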;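 further: 0% = DMSO wells and 100% = medium only without gametocytes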
Mcl1 Bid PPI: disrupts binding of human Mcl-1 to Bid peptide | inhibition, % at 21.7 µM | TR-FRET Mcl-1/Bid-Dy647 peptide binding, 1536-well | hit rate 0.97% among 220,000;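 active means compounds that cut the binding signal by more than half at the single screening dose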;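 further: His-tagged Mcl-1 with europium anti-His antibody binding Bid BH3 peptide; 0% = Mcl-1 plus peptide wells and 100% = peptide-only wells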
* hit, by the source's call.

For COc1cc2c(cc1OC)C(c1ccccc1F)OC(=O)C2 (centres undefined) the results were Bim-Mcl-1 96*, Hck-Nef inh 0, Mcl1 Noxa PPI 10, 14-3-3 Bad PPI -5, Pf gametocyte -5 and Mcl1 Bid PPI -8.
Fc1ccccc1N1CCN(CC2CC3C=CC2C3)CC1 (centres undefined) was read as Bim-Mcl-1 0, Hck-Nef inh 3, Mcl1 Noxa PPI 14, 14-3-3 Bad PPI 19 and Mcl1 Bid PPI -37.
Screening O=C1CN(C(=O)COC(=O)CNS(=O)(=O)c2ccccc2)c2ccccc2N1 returned Bim-Mcl-1 -2, Hck-Nef inh 2, Mcl1 Noxa PPI 0, 14-3-3 Bad PPI -10 and Mcl1 Bid PPI -30.
Screening COc1ccc2oc(=O)c(-c3csc(Nc4ccc(O)cc4)n3)cc2c1 returned Bim-Mcl-1 0, Hck-Nef inh 11, Mcl1 Noxa PPI 73*, 14-3-3 Bad PPI 17, Pf gametocyte -14 and Mcl1 Bid PPI 40.
Screening COc1ccc(S(=O)(=O)c2c(N)n(Cc3ccco3)c3nc4ccccc4nc23)cc1 returned Bim-Mcl-1 1, Hck-Nef inh 28, Mcl1 Noxa PPI 57*, 14-3-3 Bad PPI -2 and Mcl1 Bid PPI 2.
`COc1ccc2c(c1)c(=O)oc1cc3oc(C)c(C)c3cc12` gave Bim-Mcl-1 -4, Hck-Nef inh -2, Mcl1 Noxa PPI 56*, 14-3-3 Bad PPI 10 and Mcl1 Bid PPI 67*.
`CN(C)N1C(N)=C(C#N)C(c2cccnc2)C2=C1CC(C)(C)CC2=O` (centres undefined) gave Bim-Mcl-1 -4, Hck-Nef inh 1, Mcl1 Noxa PPI 22, 14-3-3 Bad PPI -15, Pf gametocyte -4 and Mcl1 Bid PPI 62*.
Cc1ccccc1C(=O)NC(=S)Nc1sc2c(c1C#N)CCCC2 was read as Bim-Mcl-1 -3, Hck-Nef inh 3, Mcl1 Noxa PPI 6, 14-3-3 Bad PPI -3, Pf gametocyte -6 and Mcl1 Bid PPI 93*.
`COc1ccc(C2=CC(=O)C=CC2=O)cc1` gave Hck-Nef inh 70*, Mcl1 Noxa PPI 87*, 14-3-3 Bad PPI 37 and Mcl1 Bid PPI 15.
O=c1oc2c3c4c(cc2c(C(F)(F)F)c1CCN1CCOCC1)CCCN4CCC3 was read as Bim-Mcl-1 -7, Hck-Nef inh -8, Mcl1 Noxa PPI -193, 14-3-3 Bad PPI -17 and Mcl1 Bid PPI -21.
`CCOC(=O)C1CCN(c2nc(N)c3c(N)nc(SCC(=O)O)cc3c2C#N)CC1` gave Hck-Nef inh 2, Mcl1 Noxa PPI 77*, 14-3-3 Bad PPI 23, Pf gametocyte -5 and Mcl1 Bid PPI -30.
CC1CCc2cc(F)ccc2N1C(=O)CCC(=O)O (centres undefined) was read as Bim-Mcl-1 0, Hck-Nef inh 0, Mcl1 Noxa PPI -9, 14-3-3 Bad PPI -5 and Mcl1 Bid PPI 1.
Screening NNc1cc([N+](=O)[O-])cc2c1C(=O)N(Cc1ccccc1)S2=O (centres undefined) returned Bim-Mcl-1 -5, Hck-Nef inh 14, Mcl1 Noxa PPI 58*, 14-3-3 Bad PPI 1, Pf gametocyte -34 and Mcl1 Bid PPI -55.
For C/C(=N\NC(=O)COc1ccc(C(C)(C)C)cc1)c1ccc(OC(F)F)cc1 the results were Bim-Mcl-1 -4, Hck-Nef inh 2, Mcl1 Noxa PPI 22, 14-3-3 Bad PPI 2, Pf gametocyte 3 and Mcl1 Bid PPI 0.
O=c1cc(-c2ccccc2)oc2cc(OCc3ccccc3)cc(O)c12 was read as Bim-Mcl-1 1, Hck-Nef inh 18, Mcl1 Noxa PPI 10, 14-3-3 Bad PPI 11, Pf gametocyte -15 and Mcl1 Bid PPI -15.
For O=C(N/N=C/c1cccc(OC(=O)c2ccc3c(c2)OCO3)c1)c1cncc(Br)c1 the results were Bim-Mcl-1 -3, Hck-Nef inh 3, Mcl1 Noxa PPI -82, 14-3-3 Bad PPI 14, Pf gametocyte -17 and Mcl1 Bid PPI -47.
Nc1cc(=O)[nH]c(=O)n1-c1cccc(F)c1 was read as Bim-Mcl-1 0, Hck-Nef inh 14, Mcl1 Noxa PPI 19, 14-3-3 Bad PPI -6 and Mcl1 Bid PPI -21.
Nc1[nH]nc2nc3ccccc3cc12 was read as Bim-Mcl-1 -2, Hck-Nef inh 32, Mcl1 Noxa PPI -7, 14-3-3 Bad PPI -4, Pf gametocyte -26 and Mcl1 Bid PPI -27.
For O=c1oc2c(CN3CCOCC3)c(O)ccc2c2c1CCC2 the results were Bim-Mcl-1 0, Hck-Nef inh 85*, Mcl1 Noxa PPI 9 and Mcl1 Bid PPI -104.
For Cc1nn(CC(=O)Nc2ccc(C(=O)N(C)C)cc2)c(=O)c2ccccc12 the results were Bim-Mcl-1 0, Hck-Nef inh 10, Mcl1 Noxa PPI 10, 14-3-3 Bad PPI -2, Pf gametocyte -17 and Mcl1 Bid PPI -31.
For N#Cc1c(-c2ccc(F)cc2)c2c([nH]c1=O)-c1ccccc1OC2 the results were Hck-Nef inh 126*, Mcl1 Noxa PPI 21, 14-3-3 Bad PPI -1, Pf gametocyte -7 and Mcl1 Bid PPI -9.
`O=C(CCc1nc(-c2ccccc2)no1)NCc1cccnc1` gave Bim-Mcl-1 -3, Hck-Nef inh 1, Mcl1 Noxa PPI 10, 14-3-3 Bad PPI -3 and Mcl1 Bid PPI 5.
For COc1cc2c(cc1OC)C1=C(C#N)CCC(=O)N1CC2 the results were Bim-Mcl-1 0, Hck-Nef inh 1, Mcl1 Noxa PPI -16, 14-3-3 Bad PPI -7, Pf gametocyte -5 and Mcl1 Bid PPI -2.
`FC(F)(F)c1cccc(N2CCN(CC3CC4C=CC3C4)CC2)c1` (centres undefined) gave Bim-Mcl-1 1, Hck-Nef inh -1, Mcl1 Noxa PPI 14, 14-3-3 Bad PPI 83* and Mcl1 Bid PPI 25.
For COc1ccc([C@H]2CC(=O)C=C(c3ccc4c(c3)sc3ccccc34)C2)cc1 the results were Pf gametocyte 14.
Screening O=C(O)c1ccc(CS(=O)(=O)Cc2ccccc2F)o1 returned Bim-Mcl-1 -4, Hck-Nef inh 7, Mcl1 Noxa PPI 35, 14-3-3 Bad PPI -5, Pf gametocyte -25 and Mcl1 Bid PPI 92*.
For Cc1cc(C)cc(-n2c(SCC(=O)NCc3ccc4c(c3)OCO4)nc3ccccc3c2=O)c1 the results were Bim-Mcl-1 -6, Hck-Nef inh -2, Mcl1 Noxa PPI 10, 14-3-3 Bad PPI 2, Pf gametocyte 16 and Mcl1 Bid PPI -83.
CN(C)c1ccc(N=C/C=C2/N(C)c3ccccc3C2(C)C)cc1 was read as Bim-Mcl-1 -11, Hck-Nef inh 0, Mcl1 Noxa PPI 64*, 14-3-3 Bad PPI -20, Pf gametocyte -23 and Mcl1 Bid PPI -69.
For Cc1onc(-c2ccccc2)c1C(=O)Nc1nnc(COc2ccc(Cl)cc2)s1 the results were Bim-Mcl-1 -15, Hck-Nef inh -2, Mcl1 Noxa PPI -16, 14-3-3 Bad PPI 20 and Mcl1 Bid PPI 0.
`O=S1(=O)c2ccccc2N=NN1Cc1ccc(Cl)c(Cl)c1` gave Bim-Mcl-1 -3, Hck-Nef inh 1, Mcl1 Noxa PPI 77*, 14-3-3 Bad PPI 45 and Mcl1 Bid PPI 48.
